SNCA expr inhib – reduces expression of the alpha-synuclein gene. 0.17% of 140,000 active. HEK-293 SNCA-luciferase knock-in, luminescence, 24 h. Potency, µM (top dose mostly 57.2 µM), for the others: top-dose activity change, negative = inhibition, usual class: inhibitors;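 also: potency is read from the fitted curve at half-maximal effect; plate controls were DMSO cells for no effect and cell-free wells for full effect; nearly all actives have a fitted effect of over 45% in size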
KDM5B inh – blocks human KDM5B histone demethylase activity. Q9UGL1. KDM5B demethylase, FDH-coupled NADH fluorescence (FDH is formaldehyde dehydrogenase). Potency, µM (series often up to 57.7 µM), actives largely listed as inhibitors. 2.6% of 220,000 active. AID 1347165; also: potency is read from the fitted curve at half-maximal effect; 0% is about no effect; nearly all actives have a fitted effect of over 70% in size
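Inhibition is measured as reduced NADH fluorescence generation from FDH coupling to formaldehyde release. Truncated KDM5BΔAP at 200 nM final acts on H3K4me3 peptide (12.5 µM in substrate mix) in pH 7.5 HEPES buffer with Tween-20, 30 min, room temperature.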
IP6K1 inhibitor – IP6K1 kinase inhibition; 0.81% of 140,000 active; activity change, % (series mostly up to about 58 µM); Q92551; IP6K1 kinase, ADP-Glo luminescence, 2 h; active compounds read low; in the data active = activity change below about -25%; also: % is scaled to controls: 0 for no effect and ±100 for the full control effect
Target sequence (Q92551 whole entry, looked up): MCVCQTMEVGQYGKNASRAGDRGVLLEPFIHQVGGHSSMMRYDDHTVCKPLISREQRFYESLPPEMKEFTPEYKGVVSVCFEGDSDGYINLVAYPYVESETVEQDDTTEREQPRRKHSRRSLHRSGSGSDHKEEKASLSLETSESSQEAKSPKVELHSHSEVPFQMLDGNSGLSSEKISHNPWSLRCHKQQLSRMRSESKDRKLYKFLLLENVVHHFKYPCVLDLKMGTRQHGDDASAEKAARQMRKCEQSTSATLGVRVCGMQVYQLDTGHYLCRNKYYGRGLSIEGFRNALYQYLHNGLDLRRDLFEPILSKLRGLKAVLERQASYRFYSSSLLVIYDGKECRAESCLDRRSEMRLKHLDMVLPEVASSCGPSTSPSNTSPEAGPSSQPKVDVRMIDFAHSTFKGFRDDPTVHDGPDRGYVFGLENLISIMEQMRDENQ
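ADP-Glo luminescence measures ADP made by human IP6K1 during a 2 h RT reaction with ATP/IP6 (mix at 1.3 mM/130 uM); top library doses 57.5 and 19.1 uM final.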
SNCA viab count – reduces viability of HEK-293 SNCA reporter cells. HEK-293-SNCA-luc viability, GF-AFC fluorescence, 24 h. Potency, µM (series often up to 57.1 µM), for the others: top-dose activity change, negative = cytotoxicity, most hits filed as cytotoxic. 0.12% of 150,000 active. AID 1671193;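 also: potency is read from the fitted curve at half-maximal effect; 0% = DMSO-treated cells and -100% = medium-only wells without cells; nearly all actives have a fitted effect of over 30% in size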
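Cytotoxicity counterscreen: after 24 h compound treatment of genome-edited SNCA-luciferase HEK-293 cells, live-cell protease substrate GF-AFC read by fluorescence after 30 min; activity scaled between DMSO (0%) and medium-only (-100%), curves Hill-fitted.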
IP6K1 inh cnf – confirmation of human IP6K1 inhibitors. Potency, µM (doses to about 49 µM), inactives show at the top dose activity change, negative = inhibition, most hits filed as inhibitors. recombinant IP6K1 kinase, ADP-Glo luminescence, 2 h. shares compounds with IP6K1 inhibitor. 13% of 1,200 active; also: potency is read from the fitted curve at half-maximal effect; % is scaled to controls: 0 for no effect and ±100 for the full control effect; nearly all actives have a fitted effect of over 65% in size
The depositor's hits bear a star; i = inactive; ? = inconclusive; / = no result given; ! = not confirmed by another sample; [ ] = another dose, or the depositor's remark. An excerpt weighted towards active compounds, which were near 2.8% of everything screened. Unless noted, calls follow the shape of the dose curve; as a rule, active = well fitted curve in the direction sought with a large enough effect; inconclusive = small, poorly fitted or top-dose-only effect, or another doubt; inactive = no such curve, though single readings can be large; an effect the other way counts as inactive or inconclusive.

SMILES	SNCA expr inhib	KDM5B inh	IP6K1 inhibitor	SNCA viab count	IP6K1 inh cnf
COc1cc2ccccc2cc1C(=O)Nc1ccc2oc(-c3cccc(C)c3)nc2c1	19.9%	?	-27.6*	5.1%	25.0%
CN(C)C1CCN(c2nccc(C3(c4ccccc4Cl)CCNCC3)n2)C1 (centres undefined)	46.8%	28.2µM*	2.6	-27.5%	/
O=c1ncn(CC2CC2)c2ccc(-c3ccoc3)nc12	1.7%[87.6 µM]	31.6µM*	-32.4*	-4.7%[87.6 µM]	-4.4%[92.2 µM]
COc1cc(OC)cc(C(=O)Nc2cc(-c3nc4ccccc4[nH]3)ccc2C)c1	-8.5%	?	-25.1*	?	14.3%
Cc1cc(C)c2c(C)c(C(=O)Nc3ccc4c(c3)N(C)C(=O)CO4)oc2c1	/	i	/	/	/
CCN1c2cc(C(=O)Nc3ccc(C)c(F)c3)ccc2C(=O)N2CCCCCC21 (centres undefined)	-19.1%	?	10.0	12.3%[12.5 µM]	/
C=Cc1ccc(Cn2c(C(=O)O)c(CNCCc3ccco3)c3ccc(C)cc32)cc1	-26.6%	?	-28.9*	?	1.1%
COC(=O)CC(NC(=O)c1ccc2c(c1)OCCCO2)c1ccc(F)cc1 (centres undefined)	/	i	/	/	/
N#Cc1ccc(/C=N/Nc2ccc(S(N)(=O)=O)cc2[N+](=O)[O-])cc1	/	i	/	/	/
CC(C)c1cc(-c2n[nH]c(=O)n2-c2ccc3c(ccn3C)c2)c(O)cc1O	?	/	-42.5*	-25.2%	9.2µM*
O=C1CCC2(CCCO2)CCN1Cc1cccc(F)c1F (centres undefined)	41.7%	i	-30.8*	-1.8%	-9.1%
Cn1c(SCC(=O)Nc2ccc(NC(=O)c3ccccc3)cc2)nnc1-c1ccncc1	/	i	/	/	/
CC1(COc2ccccc2)COc2ccc(C(=O)NCCc3ccccc3)cc2N1 (centres undefined)	-28.3%[87.6 µM]	?	-0.3	-1.0%[87.6 µM]	/
Brc1ccc(CN2CCC(c3nc4ccncc4[nH]3)C2)cc1 (centres undefined)	-22.4%	?	-51.7*!	2.0%	?
c1csc(-c2nc(N3CCOCC3)c3ccccc3n2)c1	/	i	/	/	/
O=C(NC1CCCCC1)c1ccc2nnc(C3CCCC3)n2c1	0.0%[87.6 µM]	/	6.8	-10.2%[87.6 µM]	/
O=C(Cc1c[nH]c2ncc(-c3ccccc3)cc12)N1CCCC1	-19.7%[87.6 µM]	?	-12.5	-19.3%[87.6 µM]	/
CC(C)Oc1cccc(-c2nnc(CCC(=O)NCCc3cccs3)c(=O)[nH]2)c1	-0.3%	i	-27.3*	9.2%	?
CCc1ccccc1N(CC)C(=O)c1cc2c(s1)-c1ccccc1SC2	18.0%	?	-25.6*	9.1%	-5.5%
CC(C)NC(=O)CN1CCN(C(=O)c2cc(-c3ccccn3)nc3ccccc23)CC1	/	i	/	/	/
NC(=O)Cc1c[nH]c2ncc(-c3ccccc3C(F)(F)F)cc12	-10.6%[87.6 µM]	?	-34.0*	-10.0%[87.6 µM]	?
NC(=O)Cc1c[nH]c2ncc(-c3cccc(OC(F)(F)F)c3)cc12	-25.0%[87.6 µM]	?	-27.4*	-16.5%[87.6 µM]	?
Cc1ccc(NS(=O)(=O)c2ccc3[nH]c4c(c3c2)CCCC4)cc1N(C)C	?	?	-26.6*	-23.3%	-6.6%
O=C(c1ccc2nnc(-c3ccc(Cl)cc3)n2c1)N1CCCC1	?	/	3.7	6.3%[87.6 µM]	/
CCOc1nccn2c(-c3ccc(CNc4ccc(OC)nc4)cc3)cnc12	-29.3%[87.6 µM]	?	-35.6*	-7.5%[87.6 µM]	?
SMILES	SNCA expr inhib	KDM5B inh	IP6K1 inhibitor	SNCA viab count	IP6K1 inh cnf
O=C(O)CSc1cc(NS(=O)(=O)c2ccc(Br)cc2)c2ccccc2c1O	/	/	-75.6*	?	?
O=C(Nc1noc2ccccc12)c1cccc(F)c1	-41.0%	?	1.1	11.0%	/
CCn1c(C(=O)N(C2CC2)C2CC2)cc2c3c(ncn3C)c(Nc3cc(C)n(C)n3)nc21	10.4%	/	-6.9	?	-1.9%
CN(Cc1ccccc1)C(=O)CCc1ccnc(N2CCOCC2)c1	32.5%	25.1µM*	1.3	4.5%	/
Cc1ccc(CSc2ncc(Cl)c(C(=O)Oc3ccc(F)cc3)n2)cc1	-6.7%	?	-25.2*	-0.7%	13.4%
Cc1oc(-c2ccccc2)nc1CC(=O)NCCc1cccc(F)c1	/	i	/	/	/
Cc1ccc(NC(=O)C(=O)NCC(c2ccc3c(c2)OCO3)N2CCN(C)CC2)cc1C (centres undefined)	?	i	-26.8*	0.6%	-9.6%
O=C1N(Cc2ccc(F)cc2)C[C@H]2CN(Cc3ccccn3)CCN12	11.1%[87.6 µM]	?	-32.5*	0.8%[87.6 µM]	?
CCc1noc(-c2cccn3c(CNC(=O)c4ccccc4OC)nnc23)n1	1.8%	?	-1.2	-12.3%	/
COc1ccc(F)cc1-c1ccc(CN2CCC(NC(=O)c3ccccc3F)C2)cc1 (centres undefined)	/	/	-1.3	/	/
CCOc1ccc(/C=C(\C#N)C(=O)Nc2sc3c(c2C(=O)OC)C(C(=O)OC)CC3)cc1OC (centres undefined)	-11.6%	?	-29.4*	-4.2%	2.91µM*
CC(C)(C)C(=O)NCCNC(=O)c1ccc(-c2cccc(C(F)(F)F)c2)cc1	/	/	5.0	/	/
Cc1cc(-c2cnc(N)c3c(-c4ccc5scnc5c4)csc23)n(C)n1	/	/	-30.9*	-36.1%	?
CN1C[C@H](NCc2ccc(F)cc2)CCC[C@@H](C(=O)NC2CC2)CC1=O	4.7%[87.6 µM]	i	-25.8*	5.5%[87.6 µM]	?
OCCCNc1cc(-c2ccnc(Nc3cccc(Cl)c3)n2)ccn1	?	/	-26.4*	?	?
CC(C)c1nc2ccc(C(=O)NCCCN3CCN(c4cccc(Cl)c4)CC3)cc2o1	56.5%	?	-34.0*	-13.1%	?
Cc1ccc(CNCc2ccc(-c3ccccc3F)o2)cc1	/	i	/	/	/
CCOC(=O)c1cnc2ccc(Cl)cc2c1Nc1ccc(N2CCOCC2)cc1	-25.9%	i	-25.4*	-5.6%	-12.8%
O=C(c1cccc(Cl)c1)N(Cc1cccc(F)c1)C1CCS(=O)(=O)C1 (centres undefined)	7.3%	i	-36.6*	2.8%	-13.8%
CCc1cc(=O)n(CC(=O)N2CCN(c3ccccc3F)CC2)c(N2CCOCC2)n1	-17.9%	i	26.0	-16.4%	/
NC(=O)c1cc(-c2ccccc2F)cc2c1OCCN2Cc1cccnc1	-16.6%[87.6 µM]	35.5µM*	-25.0*	-20.6%[87.6 µM]	?
Cc1ccc(-n2[nH]c(C)c(N=Nc3cccc(-c4cccc(C(=O)O)c4)c3O)c2=O)cc1C	-0.8%	/	-91.3*	-18.2%	?
COc1ccc(C2(C(=O)N3CCN(c4ncccn4)CC3)CCOCC2)cc1	1.0%	i	-20.9	1.1%	/
COc1ccc(CNC(=O)CSc2ncc3c(n2)-c2cc(Cl)ccc2N(Cc2ccccc2)S3(=O)=O)cc1	24.6%	i	-26.7*	3.7%	8.8%
O=C1c2cnc(-c3cccc(CO)c3)nc2OCCN1c1ccccc1	7.94µM*	i	-40.3*	-16.0%[87.6 µM]	?
CNC(=O)CCn1ncc2cc(OCc3ccccc3-c3ccc(F)cc3C)ccc21	?	?	8.2	-15.8%[87.6 µM]	/
O=C(NCCN[S+](=O)([O-])c1cccc(C(F)(F)F)c1)c1ccc(-c2cccc(C(F)(F)F)c2)cc1	/	/	21.8	/	/
O=C(Nc1cccc(C(F)(F)F)c1)Nc1cccs1	-6.0%	?	-33.3*	-24.9%	?
O=C(Nc1nccs1)[C@@H]1C[C@@H](c2cccc(C(F)(F)F)c2)N(CC2CCOCC2)C1	?	?	2.5	-16.8%[87.6 µM]	/
O=C(Cc1ccc(NC(=O)N2CCSc3ncccc32)cc1)NCCc1ccccc1	0.5%	?	-33.2*	-2.0%	-17.3%
